# Results filed as inconclusive are left out. Active and inactive are the calls of the source. Rule for the calls: active = hit-call score of the fitted dose curve at least 0.9, where 1 is the maximum; inconclusive = response in the unintended direction; inactive = score below 0.9.
# Test: CCTE_Deisenroth_AIME_384WELL_CTox_Active: Cytotoxicity Assessment (CTOX) in CCTE's 384-well Estrogen Receptor Transactivation Assay with AIME metabolic competence (metabolism positive), Deisenroth Lab (AID 2284037);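 note: chemicals first conditioned 2 h by alginate-bound induced rat liver S9 before cells; activity means signal loss indicating cell death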
# Summary of the method: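 Chemicals pre-incubated 2 hours with alginate-immobilised phenobarbital/beta-naphthoflavone-induced male Sprague Dawley rat liver S9, then conditioned medium applied 24 hour to VM7Luc4E2 cells. Viability by fluorogenic protease substrate; 10-point series 0.002 - 200 uM.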
SMILES,outcome,AC50
CCCCC(CC)C(=O)O (centres undefined),inactive,
CC(O)COc1ccccc1 (centres undefined),inactive,
c1cnc2c(c1)ccc1cccnc12,,30.9 µM (active)
O=S(=O)(O)c1ccccc1,inactive,
CCCCCCCCCCCCOC(=O)c1cc(O)c(O)c(O)c1,inactive,
CCCCCCCCCCCCOS(=O)(=O)O,,143 µM (active)
Cc1[nH]nc2c1N=C(c1ccccc1Cl)c1cc([N+](=O)[O-])ccc1N2,,159 µM (active)
NC(=NCCCCCCN=C(N)/N=C(\N)Nc1ccc(Cl)cc1)/N=C(\N)Nc1ccc(Cl)cc1,,59.5 µM (active)
Cc1cc(Cc2cc(C)cc(C(C)(C)C)c2O)c(O)c(C(C)(C)C)c1,,43.1 µM (active)

# Test: CCTE_Deisenroth_AIME_384WELL_CTox_Inactive: Cytotoxicity Assessment (CTOX) in CCTE's 384-well Estrogen Receptor Transactivation Assay without AIME metabolic competence (metabolism negative), Deisenroth Lab (AID 2284039);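 note: cell viability via live-cell protease substrate cleaved to fluorescent probe; cells exposed 24 h to medium preincubated 2 h with alginate-water beads without S9; loss of fluorescence signal means loss of viability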
# Summary of the method: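 VM7Luc4E2 human breast cells received conditioned medium from a 2 h incubation of chemical with alginate-water microspheres (no S9), then were exposed 24 h. Viability was read as protease-substrate cleavage to a fluorescent probe; loss of signal was fitted bidirectionally over 0.002–200 uM.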
SMILES,outcome,AC50
CCCCC(CC)C(=O)O (centres undefined),inactive,
CC(O)COc1ccccc1 (centres undefined),inactive,
c1cnc2c(c1)ccc1cccnc12,,15.7 µM (active)
Cc1ccc(S(=O)(=O)O)cc1,inactive,
CCCCCCCCCCCCOC(=O)c1cc(O)c(O)c(O)c1,,128 µM (active)
CC(C)[C@@H]1CC[C@@H](C)C[C@H]1O,inactive,
CCCCCCCCCCCCOS(=O)(=O)O,,147 µM (active)
Cc1[nH]nc2c1N=C(c1ccccc1Cl)c1cc([N+](=O)[O-])ccc1N2,,138 µM (active)
NC(=NCCCCCCN=C(N)/N=C(\N)Nc1ccc(Cl)cc1)/N=C(\N)Nc1ccc(Cl)cc1,,46.8 µM (active)
Cc1cc(Cc2cc(C)cc(C(C)(C)C)c2O)c(O)c(C(C)(C)C)c1,,41.8 µM (active)

# Source: PubChem BioAssay (EPA / NIEHS)
